From paper PMC7862700, “An all-to-all approach to the identification of sequence-specific readers for epigenetic DNA modifications on cytosine”

Assays:
Assay in all cases: DAPPL (digital affinity profiling via proximity ligation, sequencing); 10 mM Tris-HCl pH 7.5, 50 mM NaCl, 1 mM DTT, 4% glycerol, room temperature, 30 min; GST-TFs on glutathione beads, 16-mer random dsDNA library, 0.1% formaldehyde crosslink after washing; high values mean tight binding
FLI1 = molecular target: T1, FLI1 (Homo sapiens, UniProt Q01543 1-452); details: protein: recombinant; tags: N-terminal GST; dsDNA, one strand shown
T1 sequence: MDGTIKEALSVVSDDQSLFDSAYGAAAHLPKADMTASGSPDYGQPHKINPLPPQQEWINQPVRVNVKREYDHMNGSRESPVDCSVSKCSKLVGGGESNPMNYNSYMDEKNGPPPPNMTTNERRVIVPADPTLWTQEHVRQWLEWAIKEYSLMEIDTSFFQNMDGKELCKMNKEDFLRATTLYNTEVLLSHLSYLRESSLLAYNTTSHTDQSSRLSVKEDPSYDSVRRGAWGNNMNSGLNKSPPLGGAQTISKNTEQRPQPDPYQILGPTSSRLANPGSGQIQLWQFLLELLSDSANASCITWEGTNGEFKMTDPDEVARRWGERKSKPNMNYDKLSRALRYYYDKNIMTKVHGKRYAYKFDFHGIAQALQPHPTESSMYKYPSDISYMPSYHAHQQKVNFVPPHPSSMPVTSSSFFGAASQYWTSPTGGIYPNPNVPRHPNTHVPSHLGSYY
Outline: (§1)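 The binding signal reported is, for every hexamer, its read frequency for a factor over its read frequency for the tag-only sample. Reads came from pools of yeast-expressed, GST-fused human transcription factors on glutathione beads, barcoded with DNA and mixed with that sample, which were incubated with 200 nmole of a random double-stranded 16-mer DNA library in Tris/NaCl/DTT/glycerol buffer at room temperature for 30 min. After washing, the pools were crosslinked with 0.1% formaldehyde, proximity-ligated with BsaI/T4 ligase for 1 h at 37 °C, PCR-amplified and sequenced on an Illumina NextSeq500.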

ELK1 = molecular target: T2, ELK1 (Homo sapiens, UniProt P19419 1-428); details: protein: recombinant; tags: N-terminal GST; dsDNA, one strand shown
T2 sequence: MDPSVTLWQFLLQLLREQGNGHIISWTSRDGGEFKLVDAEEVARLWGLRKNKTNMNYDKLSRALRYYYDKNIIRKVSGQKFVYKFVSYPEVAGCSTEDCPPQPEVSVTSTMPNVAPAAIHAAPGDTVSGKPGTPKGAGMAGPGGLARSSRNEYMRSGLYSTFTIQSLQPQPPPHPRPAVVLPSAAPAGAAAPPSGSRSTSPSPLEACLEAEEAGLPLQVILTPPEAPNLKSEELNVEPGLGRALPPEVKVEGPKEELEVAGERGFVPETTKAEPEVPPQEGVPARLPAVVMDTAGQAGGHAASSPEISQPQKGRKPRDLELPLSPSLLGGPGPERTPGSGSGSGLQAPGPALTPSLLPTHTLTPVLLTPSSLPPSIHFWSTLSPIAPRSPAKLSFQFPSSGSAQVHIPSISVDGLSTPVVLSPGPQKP
Outline: as §1

GABPA = molecular target: T3, GABPA (Homo sapiens, UniProt Q06546 1-454); details: protein: recombinant; tags: N-terminal GST; dsDNA, one strand shown
T3 sequence: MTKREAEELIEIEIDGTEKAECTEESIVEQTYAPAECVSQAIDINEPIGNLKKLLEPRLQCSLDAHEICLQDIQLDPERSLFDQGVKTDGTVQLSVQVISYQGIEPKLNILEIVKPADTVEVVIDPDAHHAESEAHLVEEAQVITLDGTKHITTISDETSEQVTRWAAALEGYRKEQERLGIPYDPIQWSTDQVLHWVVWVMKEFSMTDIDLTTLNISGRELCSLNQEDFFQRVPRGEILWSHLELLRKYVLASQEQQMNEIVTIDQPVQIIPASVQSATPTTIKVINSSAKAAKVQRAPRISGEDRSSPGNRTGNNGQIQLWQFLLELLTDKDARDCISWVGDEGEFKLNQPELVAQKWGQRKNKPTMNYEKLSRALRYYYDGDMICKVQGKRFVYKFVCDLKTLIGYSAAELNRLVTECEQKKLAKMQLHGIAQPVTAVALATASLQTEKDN
Outline: as §1

ELF1 = ELF1 (Homo sapiens, UniProt P32519 1-619); details: protein: recombinant; tags: N-terminal GST; dsDNA, one strand shown
Chain of ELF1 (P32519 whole entry): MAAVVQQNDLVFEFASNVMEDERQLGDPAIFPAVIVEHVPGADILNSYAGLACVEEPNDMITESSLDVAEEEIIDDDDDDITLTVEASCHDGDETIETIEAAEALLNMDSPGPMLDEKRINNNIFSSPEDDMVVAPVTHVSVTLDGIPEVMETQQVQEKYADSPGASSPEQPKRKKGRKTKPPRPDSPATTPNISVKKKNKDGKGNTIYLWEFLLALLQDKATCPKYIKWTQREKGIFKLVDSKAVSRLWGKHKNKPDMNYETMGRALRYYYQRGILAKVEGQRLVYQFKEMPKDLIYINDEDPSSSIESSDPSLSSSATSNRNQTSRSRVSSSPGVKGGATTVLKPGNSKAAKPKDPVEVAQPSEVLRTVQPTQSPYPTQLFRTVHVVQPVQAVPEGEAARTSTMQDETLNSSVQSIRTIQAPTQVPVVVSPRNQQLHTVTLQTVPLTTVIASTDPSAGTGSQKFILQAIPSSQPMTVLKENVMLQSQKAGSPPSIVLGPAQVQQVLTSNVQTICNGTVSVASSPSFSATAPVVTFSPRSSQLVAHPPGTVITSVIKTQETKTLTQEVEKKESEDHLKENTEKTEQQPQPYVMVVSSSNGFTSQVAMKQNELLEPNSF
Outline: as §1

EHF = molecular target: T4, EHF (Homo sapiens, UniProt Q9NZC4 1-300); details: protein: recombinant; tags: N-terminal GST; dsDNA, one strand shown
T4 sequence: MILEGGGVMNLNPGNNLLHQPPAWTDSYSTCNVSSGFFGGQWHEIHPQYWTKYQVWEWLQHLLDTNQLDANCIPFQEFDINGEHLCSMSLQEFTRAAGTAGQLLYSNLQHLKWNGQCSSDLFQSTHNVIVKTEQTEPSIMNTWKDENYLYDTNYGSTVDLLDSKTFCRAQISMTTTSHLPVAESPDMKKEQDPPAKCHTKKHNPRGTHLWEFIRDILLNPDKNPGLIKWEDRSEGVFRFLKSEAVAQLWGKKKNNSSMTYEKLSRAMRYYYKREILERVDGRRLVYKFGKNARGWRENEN
Outline: as §1

SPI1 = SPI1 (Homo sapiens, UniProt P17947 1-270); details: protein: recombinant; tags: N-terminal GST; dsDNA, one strand shown
Outline: as §1

ELK3 = molecular target: T5, ELK3 (Homo sapiens, UniProt P41970 1-407); details: protein: recombinant; tags: N-terminal GST; dsDNA, one strand shown
T5 sequence: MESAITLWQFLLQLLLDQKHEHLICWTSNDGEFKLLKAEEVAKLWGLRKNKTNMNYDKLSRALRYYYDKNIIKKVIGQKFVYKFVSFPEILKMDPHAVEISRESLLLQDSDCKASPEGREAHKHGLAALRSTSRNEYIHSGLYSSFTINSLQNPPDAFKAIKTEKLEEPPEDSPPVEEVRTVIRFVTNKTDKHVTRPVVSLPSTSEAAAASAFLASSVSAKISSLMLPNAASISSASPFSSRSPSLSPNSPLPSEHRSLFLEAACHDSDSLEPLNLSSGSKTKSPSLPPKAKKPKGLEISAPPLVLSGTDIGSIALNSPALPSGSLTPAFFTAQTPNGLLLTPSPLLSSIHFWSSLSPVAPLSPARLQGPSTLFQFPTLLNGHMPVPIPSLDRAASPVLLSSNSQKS
Outline: as §1

ETV5 = ETV5 (Homo sapiens, UniProt P41161 1-510); details: protein: recombinant; tags: N-terminal GST; dsDNA, one strand shown
Chain of ETV5 (P41161 whole entry): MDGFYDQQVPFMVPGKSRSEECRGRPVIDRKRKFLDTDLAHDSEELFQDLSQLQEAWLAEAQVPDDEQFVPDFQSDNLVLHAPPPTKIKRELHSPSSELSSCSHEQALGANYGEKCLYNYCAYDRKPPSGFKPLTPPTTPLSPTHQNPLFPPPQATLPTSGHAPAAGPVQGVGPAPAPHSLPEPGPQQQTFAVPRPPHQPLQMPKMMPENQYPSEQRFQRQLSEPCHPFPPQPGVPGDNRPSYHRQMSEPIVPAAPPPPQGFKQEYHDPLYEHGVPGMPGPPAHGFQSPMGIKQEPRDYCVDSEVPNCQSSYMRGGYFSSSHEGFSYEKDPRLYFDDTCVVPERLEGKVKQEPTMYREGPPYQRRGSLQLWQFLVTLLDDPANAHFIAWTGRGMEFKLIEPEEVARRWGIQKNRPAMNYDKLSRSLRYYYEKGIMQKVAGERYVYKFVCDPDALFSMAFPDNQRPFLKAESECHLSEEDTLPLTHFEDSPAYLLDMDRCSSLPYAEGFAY
Outline: as §1

HSF1 = HSF1 (Homo sapiens, UniProt Q00613 1-529); details: protein: recombinant; tags: N-terminal GST; chain copies: 3; dsDNA, one strand shown
Chain of HSF1 (Q00613 whole entry): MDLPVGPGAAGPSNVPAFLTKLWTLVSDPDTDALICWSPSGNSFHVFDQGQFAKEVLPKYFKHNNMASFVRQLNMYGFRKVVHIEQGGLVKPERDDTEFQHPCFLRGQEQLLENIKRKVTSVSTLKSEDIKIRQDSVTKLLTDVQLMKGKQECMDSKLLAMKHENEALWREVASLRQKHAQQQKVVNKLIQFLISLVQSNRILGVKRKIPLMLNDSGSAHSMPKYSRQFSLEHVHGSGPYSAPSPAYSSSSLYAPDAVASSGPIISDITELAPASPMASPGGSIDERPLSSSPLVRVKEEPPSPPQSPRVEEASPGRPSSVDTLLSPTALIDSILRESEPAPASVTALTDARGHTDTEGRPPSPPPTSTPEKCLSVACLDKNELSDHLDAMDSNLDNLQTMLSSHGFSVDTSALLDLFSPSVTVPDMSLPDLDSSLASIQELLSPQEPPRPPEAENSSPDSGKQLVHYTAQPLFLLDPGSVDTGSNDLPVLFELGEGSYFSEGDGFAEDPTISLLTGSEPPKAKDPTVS
Outline: as §1

SPIC = molecular target: T6, SPIC (Homo sapiens, UniProt Q8N5J4 1-248); details: protein: recombinant; tags: N-terminal GST; dsDNA, one strand shown
T6 sequence: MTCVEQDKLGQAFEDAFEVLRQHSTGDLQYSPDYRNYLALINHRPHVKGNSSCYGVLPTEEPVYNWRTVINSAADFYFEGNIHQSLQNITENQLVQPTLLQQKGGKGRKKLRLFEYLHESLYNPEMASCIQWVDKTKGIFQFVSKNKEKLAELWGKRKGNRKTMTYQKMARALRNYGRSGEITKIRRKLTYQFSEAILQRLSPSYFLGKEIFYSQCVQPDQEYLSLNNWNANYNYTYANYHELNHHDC
Outline: as §1

ELF4 = ELF4 (Homo sapiens, UniProt Q99607 1-663); details: protein: recombinant; tags: N-terminal GST; dsDNA, one strand shown
Chain of ELF4 (Q99607 whole entry): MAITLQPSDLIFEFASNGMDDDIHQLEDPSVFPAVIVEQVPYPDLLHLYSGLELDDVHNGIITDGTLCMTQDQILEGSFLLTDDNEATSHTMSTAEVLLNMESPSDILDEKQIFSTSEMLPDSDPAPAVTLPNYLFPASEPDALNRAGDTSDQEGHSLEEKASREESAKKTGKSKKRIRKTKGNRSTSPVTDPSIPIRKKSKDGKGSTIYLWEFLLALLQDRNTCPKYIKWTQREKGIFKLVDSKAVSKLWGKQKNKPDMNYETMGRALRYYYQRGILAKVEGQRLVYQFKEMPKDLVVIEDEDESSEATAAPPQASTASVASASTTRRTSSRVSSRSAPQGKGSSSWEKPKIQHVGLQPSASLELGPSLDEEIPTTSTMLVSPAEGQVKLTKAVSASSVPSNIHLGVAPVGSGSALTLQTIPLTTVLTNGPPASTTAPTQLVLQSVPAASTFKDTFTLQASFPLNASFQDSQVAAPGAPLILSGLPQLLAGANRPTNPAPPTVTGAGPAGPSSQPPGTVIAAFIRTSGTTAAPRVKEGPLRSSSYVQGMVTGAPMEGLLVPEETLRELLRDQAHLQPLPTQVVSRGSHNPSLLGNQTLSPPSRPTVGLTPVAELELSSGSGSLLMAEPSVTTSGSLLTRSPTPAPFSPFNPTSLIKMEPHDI
Outline: as §1

ELK4 = molecular target: T7, ELK4 (Homo sapiens, UniProt P28324-2 1-405); details: protein: recombinant; tags: N-terminal GST; dsDNA, one strand shown
T7 sequence: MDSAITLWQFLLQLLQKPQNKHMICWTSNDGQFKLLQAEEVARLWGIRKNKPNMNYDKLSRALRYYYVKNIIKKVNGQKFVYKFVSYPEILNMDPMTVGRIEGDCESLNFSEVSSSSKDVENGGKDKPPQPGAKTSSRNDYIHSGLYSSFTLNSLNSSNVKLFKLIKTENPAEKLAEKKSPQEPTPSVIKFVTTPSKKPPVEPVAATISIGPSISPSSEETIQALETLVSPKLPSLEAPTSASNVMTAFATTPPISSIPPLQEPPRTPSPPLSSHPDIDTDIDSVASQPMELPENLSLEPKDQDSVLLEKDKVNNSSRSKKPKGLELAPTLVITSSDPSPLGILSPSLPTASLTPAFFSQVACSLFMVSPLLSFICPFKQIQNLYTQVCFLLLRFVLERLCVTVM
Outline: as §1

ETV2 = molecular target: T8, ETV2 (Homo sapiens, UniProt O00321 1-342); details: protein: recombinant; tags: N-terminal GST; dsDNA, one strand shown
T8 sequence: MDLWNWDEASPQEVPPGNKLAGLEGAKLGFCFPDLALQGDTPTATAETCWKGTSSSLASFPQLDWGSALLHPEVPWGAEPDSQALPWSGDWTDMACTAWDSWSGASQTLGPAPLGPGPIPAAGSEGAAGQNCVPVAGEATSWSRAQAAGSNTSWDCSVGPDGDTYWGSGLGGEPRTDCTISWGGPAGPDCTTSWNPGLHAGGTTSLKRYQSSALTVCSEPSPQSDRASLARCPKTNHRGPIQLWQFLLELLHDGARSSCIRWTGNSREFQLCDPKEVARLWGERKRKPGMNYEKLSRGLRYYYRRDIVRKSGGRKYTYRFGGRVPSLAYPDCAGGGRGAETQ
Outline: as §1

ELF3 = molecular target: T9, ELF3 (Homo sapiens, UniProt P78545 1-371); details: protein: recombinant; tags: N-terminal GST; dsDNA, one strand shown
T9 sequence: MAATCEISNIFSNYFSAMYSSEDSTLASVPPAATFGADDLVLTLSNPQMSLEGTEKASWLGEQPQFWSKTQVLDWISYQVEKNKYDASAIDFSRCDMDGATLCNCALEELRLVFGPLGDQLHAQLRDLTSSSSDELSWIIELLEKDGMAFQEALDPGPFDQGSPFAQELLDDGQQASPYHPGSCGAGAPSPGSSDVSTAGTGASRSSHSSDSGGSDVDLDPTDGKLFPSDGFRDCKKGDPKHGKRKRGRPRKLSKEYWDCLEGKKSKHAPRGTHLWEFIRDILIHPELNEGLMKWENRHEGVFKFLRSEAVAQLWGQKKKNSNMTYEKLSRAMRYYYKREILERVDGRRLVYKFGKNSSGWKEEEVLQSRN
Outline: as §1

CRX = CRX (Homo sapiens, UniProt O43186 1-299); details: protein: recombinant; tags: N-terminal GST; dsDNA, one strand shown
Chain of CRX (O43186 whole entry): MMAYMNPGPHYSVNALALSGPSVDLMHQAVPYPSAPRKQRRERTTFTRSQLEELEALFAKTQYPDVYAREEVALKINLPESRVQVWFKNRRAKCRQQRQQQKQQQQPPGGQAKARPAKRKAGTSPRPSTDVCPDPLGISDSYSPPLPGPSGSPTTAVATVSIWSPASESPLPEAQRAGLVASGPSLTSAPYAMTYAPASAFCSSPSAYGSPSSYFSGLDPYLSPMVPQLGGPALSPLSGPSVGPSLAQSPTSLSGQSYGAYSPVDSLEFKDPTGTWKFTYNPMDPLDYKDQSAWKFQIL
Outline: as §1

TGATCA
binding signal (FLI1): 1.04 fold enrichment (6-mer frequency, TF over GST control)
binding signal (ELK1): 1.05 fold enrichment (6-mer frequency, TF over GST control)
binding signal (GABPA): 1.03 fold enrichment (6-mer frequency, TF over GST control)
binding signal (ELF1): 1.07 fold enrichment (6-mer frequency, TF over GST control)
binding signal (EHF): 1.08 fold enrichment (6-mer frequency, TF over GST control)
binding signal (SPI1): 1.02 fold enrichment (6-mer frequency, TF over GST control)
binding signal (ELK3): 1.18 fold enrichment (6-mer frequency, TF over GST control)
binding signal (ETV5): 1.02 fold enrichment (6-mer frequency, TF over GST control)
binding signal (HSF1): 1.08 fold enrichment (6-mer frequency, TF over GST control)
binding signal (SPIC): 1.16 fold enrichment (6-mer frequency, TF over GST control)
binding signal (ELF4): 1.1 fold enrichment (6-mer frequency, TF over GST control)
binding signal (ELK4): 1.02 fold enrichment (6-mer frequency, TF over GST control)
binding signal (ETV2): 1.1 fold enrichment (6-mer frequency, TF over GST control)
binding signal (ELF3): 1.03 fold enrichment (6-mer frequency, TF over GST control)
binding signal (CRX): 1.18 fold enrichment (6-mer frequency, TF over GST control)
